MITF act = MITF TRPM1 promoter activation in melanoma cells. 300,000 tested, 0.75% active. activation, % at 12.5 µM. SK-MEL-5 TRPM1-promoter luciferase, 24 h; % of positive control, neutral wells = 0;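 active means mean activation of at least 80% with every replicate also reaching 80%; inconclusive means mean reaches 80% but some replicate falls short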;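 further: 0% = neutral control wells and 100% = parthenolide positive control wells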
HIV Env fusion = HIV envelope-mediated fusion inhibition; HeLa-JRFL Env/CEM21 cell fusion, luciferase; inhibition, % at 12.3 µM; 360,000 tested, 1.1% active;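 active means mean replicate inhibition score of at least 50 and every replicate individually at or above 50; inconclusive means only one of the two criteria met; inactive means mean below 50 and not all replicates reaching 50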;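 further: 0% = plate neutral controls and 100% = maraviroc near 300 nM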
CFTR F508del cor = correctors of CFTR F508del function in bronchial epithelial cells. CFBE cells, YFP halide quenching; stimulated with forskolin plus potentiator P3; % fluorescence drop versus neutral controls. activity (quench increase), % at 7.58 µM. 350,000 tested, 0.36% active. AID 720511;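 active means mean added fluorescence quench of at least 8% versus neutral control, with both replicates also reaching 8%; inconclusive means only one of the mean or replicate conditions met; inactive means mean below 8% and not both replicates reaching 8%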;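 further: cells transiently co-express mutant CFTR-F508del with the halide-sensitive YFP; corrector assay measuring rescue of mutant channel to the surface after 24 h compound exposure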
GSIS activator = primary screen for activators of insulin secretion dependent on glucose, INS-1E cells, GLuc reporter luminescence; INS-1E GLuc reporter insulin secretion, 2-3 h; activation, % at 16.6 µM; 370,000 tested, 0.61% active;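 active means lowest replicate activation of at least 40%, so every replicate reaches that level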;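 further: 0% = median of neutral control wells and 100% = median of IBMX positive control wells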
Wnt act = activates Wnt/beta-catenin signaling in a reporter cell assay; activator, plate reader; activation, % at 9.35 µM; 300,000 tested, 1.2% active; in the data active means activation above about 30%, passing the limit was not always enough; inconclusive means no clear call, values can overlap the other calls;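 further: 0% = neutral control wells and 100% = positive control wells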
An asterisk follows results filed as active; [ ] = another dose, or the depositor's remark. This is a sample that favours compounds with a hit; in the whole collection about 2.7% have one here.

O=C(N[C@@H]1CC[C@H](CCNS(=O)(=O)c2ccc(F)cc2)O[C@@H]1CO)C1CC1 was read as HIV Env fusion 59.4*[16.7 µM], CFTR F508del cor 0.9 and GSIS activator 5.3.
Screening CC(C)C[C@@]12C(=O)N(c3cccc(F)c3)C(=O)N1[C@H](c1ccc(Cl)cc1)[C@@H]1C(=O)N(C3CCCCC3)C(=O)[C@@H]12 returned MITF act -6.8, HIV Env fusion 94.8*, CFTR F508del cor 5.2 and Wnt act -7.2.
Screening COc1ccc(C(=O)C2CCN(C(=O)c3ccc(F)cc3)CC2)cc1 returned HIV Env fusion 10.4, CFTR F508del cor -0.5, GSIS activator -17.5 and Wnt act -0.8.
Screening CCCC(=O)OCCNc1cc(Sc2nccn2C)c2nonc2c1[N+](=O)[O-] returned MITF act -101.5, HIV Env fusion -179.1, GSIS activator 162.1* and Wnt act -18.7.
Screening Cn1c(=O)oc2cc(S(=O)(=O)N3CCN(c4ccc(F)cc4)CC3)ccc21 returned MITF act -4.4.
O=C(c1ccccn1)N1CC(=O)N2[C@@H](CO)[C@@H](c3ccc(C#CCc4ccccc4)cc3)[C@@H]2C1 was read as CFTR F508del cor -6.4 and GSIS activator -24.7.
Screening C=CCn1cc(/C=N/Nc2nc3ccccc3[nH]2)c2ccccc21 returned MITF act 53.8, HIV Env fusion -26.4, CFTR F508del cor 3.4, GSIS activator -54.2 and Wnt act 53.1*.
`NC(=O)c1ncn([C@@H]2O[C@H](C(=O)N[C@H](Cc3c[nH]c4ccccc34)C(=O)O)[C@@H](O)[C@H]2O)n1` gave HIV Env fusion 6.4, CFTR F508del cor 2.8 and Wnt act 9.2.
`CC(C)(C)OC(=O)N1O[C@H]2C[C@@H]1[C@@H]1[C@@H]2N=NN1C12CC3CC(CC(C3)C1)C2` gave MITF act 5.3, HIV Env fusion -2.7, CFTR F508del cor 1.9, GSIS activator 44.3* and Wnt act -1.8.
C[C@H](CO)N1C[C@H](C)[C@@H](CN(C)Cc2ccc(Cl)c(Cl)c2)Oc2ccc(NS(=O)(=O)c3cccs3)cc2CC1=O was read as HIV Env fusion 22.9[16.7 µM], CFTR F508del cor 2.1 and GSIS activator -24.7.
CO[C@@H]1CN(C)C(=O)c2cc(NC(=O)c3cc(C)on3)ccc2OC[C@H](C)N(CC2CC2)C[C@H]1C was read as HIV Env fusion 45.0[16.7 µM], CFTR F508del cor 0.0 and GSIS activator 14.8.
For Cc1ccc(/C=C/C(=O)Nc2ccc(N(C)C)cc2)o1 the results were MITF act 114.9*, HIV Env fusion -86.9 and GSIS activator 7.0.
For O=C(C[C@@H]1C[C@@H]2c3cc(NC(=O)Nc4ccccc4)ccc3O[C@@H]2[C@@H](CO)O1)NCc1ccccc1 the results were HIV Env fusion 59.0*[16.7 µM], CFTR F508del cor 0.9 and GSIS activator 12.4.
For CC(C)[C@@H](C)NC(=O)N(C)C[C@@H]1OCc2ccccc2-c2c(n(C)c3ccccc23)C(=O)N([C@H](C)CO)C[C@@H]1C the results were CFTR F508del cor -0.1 and GSIS activator -3.7.
For CO[C@H](CN(C)S(=O)(=O)c1ccc(Cl)cc1)[C@H](C)CN(Cc1ccccc1Cl)[C@H](C)CO the results were CFTR F508del cor 0.5 and GSIS activator -28.6.
For Cc1nc(N)[nH]c(=O)c1CCCNS(=O)(=O)c1ccc([N+](=O)[O-])cc1 the results were MITF act -10.0, HIV Env fusion 10.7, CFTR F508del cor 8.1* and Wnt act -2.3.
For O=C(N[C@@H]1C=C[C@H](CC(=O)N2CCOCC2)O[C@H]1CO)c1ccc2c(c1)OCO2 the results were HIV Env fusion 4.3[16.7 µM], CFTR F508del cor 0.4 and GSIS activator 0.0.
NNC(=O)c1ccc(S(=O)(=O)N2CCc3ccccc32)cc1 was read as HIV Env fusion -29.1, CFTR F508del cor -1.0, GSIS activator -1.3 and Wnt act -0.5.
For COCC(=O)Nc1ccc2c(c1)C(=O)N(C)[C@H]1CC[C@H](CC(=O)NCc3ccccc3)O[C@H]1CO2 the results were HIV Env fusion 2.3[16.7 µM], CFTR F508del cor 2.1 and GSIS activator 1.1.
`Cc1cccc(NC(=O)c2ccc(OCc3c(C)noc3C)cc2)c1C` gave MITF act 3.0, HIV Env fusion -13.0, CFTR F508del cor -3.1, GSIS activator 136.6* and Wnt act -0.2.
Screening COCCNCC(=O)N1c2ccccc2Sc2ccccc21 returned HIV Env fusion 0.1, CFTR F508del cor -3.9, GSIS activator 2.8 and Wnt act 48.3*.
Screening Cc1ccc(/C=C/C(=O)NC2CCCCCCC2)o1 returned MITF act 16.6, HIV Env fusion -3.1, GSIS activator 57.8* and Wnt act 23.0.
For C[C@H]1CN([C@@H](C)CO)C(=O)c2cccc(NS(=O)(=O)c3ccc(F)cc3)c2O[C@H]1CN(C)C(=O)Nc1ccc(C(F)(F)F)cc1 the results were HIV Env fusion -11.9[16.7 µM], CFTR F508del cor -1.7 and GSIS activator -11.3.
Screening C[C@@H]1CN([C@@H](C)CO)S(=O)(=O)c2ccc(-c3ccc(F)cc3)cc2O[C@H]1CN(C)C(=O)C1CCCCC1 returned HIV Env fusion 67.3*[16.7 µM], CFTR F508del cor 0.0 and GSIS activator -13.9.
For Cc1ccc(/C=C/C(=O)Nc2ncc(C)s2)o1 the results were MITF act 100.6*, HIV Env fusion -71.1, GSIS activator -10.3 and Wnt act -1.2.
Screening CCc1ccccc1NC1Nc2cc(C)nn2S1 (stereo not given) returned MITF act -1.1, HIV Env fusion -10.7, CFTR F508del cor -3.9, GSIS activator 7.1 and Wnt act -3.0.
For Cc1cc(C)cc(NC(=S)NCC2CCN(C(C)c3ccccc3)C2)c1 (stereo not given) the results were MITF act -5.3, HIV Env fusion 10.2, CFTR F508del cor 0.8, GSIS activator -9.6 and Wnt act -0.7.
Screening CCC(N=c1cc(-c2ccc(OC)c(OC)c2)oc2ccc(C)cc12)C(=O)O (stereo not given) returned MITF act 3.9, CFTR F508del cor 1.2, GSIS activator -13.6 and Wnt act 10.1.
For CCOc1cccc2cc(C(=O)Nc3cc(C)on3)c(=O)oc12 the results were MITF act 26.7, HIV Env fusion -32.4 and GSIS activator 45.1*.
Screening N/C(=N\OC(=O)c1ccc(F)cc1)c1ccccc1 returned MITF act 32.9, HIV Env fusion -191.4 and GSIS activator 24.2.
`Nc1c(-c2cccc(Cl)c2)cnn1-c1ccccc1` gave MITF act 67.8, HIV Env fusion -38.6, CFTR F508del cor -2.6, GSIS activator -18.2 and Wnt act 13.6.
`CC(C)(C)c1cc(C(=O)NNC(=O)c2ccc(C(F)(F)F)cc2)no1` gave MITF act 5.3, HIV Env fusion -9.1, CFTR F508del cor -0.8, GSIS activator -9.8 and Wnt act 48.5*.

Source: PubChem BioAssay
